# Measurements: PubChem BioAssay (NCATS)
# Results filed as inconclusive are left out. A number with no mark means an inactive call. Active and inactive are the calls of the source. Calls come from the whole dose curve; as a rule, active = well fitted cell-killing curve with a large enough effect; inconclusive = small, poorly fitted or top-dose-only effect, or effect the other way; inactive = no such curve, though single readings can be large or run the other way.
# Test: Viability qHTS for spleen associated tyrosine kinase inhibitor (SYKi) drug resistant MV4-11 cells (AID 1963824); note: nearly all actives have a fitted effect of over 35% in size
# Conditions: SYKi-resistant MV4-11 viability, CellTiter-Glo, 72 h; series mostly up to 45 µM; viability, % of control: at the top concentration
# How it was run: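 SYK-inhibitor-resistant MV4-11 AML cells were seeded at 500 per well onto compound and cultured 72 hours (37 °C, 5% CO2). CellTiter-Glo was then added, and after 10 min at room temperature, luminescence gave viability.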
# Potency is the fitted concentration of half-maximal effect.
SMILES,"viability, % of control [%]",Potency
COc1ccc(O[C@@H]2O[C@H](CO)[C@@H](O)[C@H](O)[C@H]2O)cc1OC,88.9,
C=C1C(=O)O[C@@H]2/C=C(/C)[C@@H](OC(C)=O)C/C=C(\C)C[C@@H](OC(=O)/C(=C/CO)CO)[C@@H]12,,3.55 µM (active)
CC1(C)CCCC2(C)C3=C(C(=O)OC3O)C(O)CC12 (centres undefined),93.6,
Cc1ccc(NC(=O)C(C)C)cc1C1CCN(Cc2ccc(Oc3ccc(F)c(F)c3)cc2)CC1,,4.61 µM (active)
C=CC(C)(/C=C/c1ccc(O)cc1)CCC=C(C)C (centres undefined),,23.1 µM (active)
O=C(Cc1c(F)cccc1F)Nc1cc(OCc2ccc(Cl)cc2)ccn1,,14.6 µM (active)
C=C(C(=O)OC)[C@@H]1CC=C2C=CC(=O)[C@H](C)[C@@]2(C)C1,,18.4 µM (active)
COc1ccccc1[C@@H]1C2=C(CC(C)(C)CC2=O)Nc2n[nH]c(C(F)(F)F)c21,,23.1 µM (active)
Cc1ccc2c(Nc3ccc(Cl)cc3)nccc2c1Nc1ncccc1-c1ncnc2nc[nH]c12,,2.31 µM (active)
